Screens deposited in PubChem BioAssay by National Center for Advancing Translational Sciences (NCATS).
AmpC inh no detg: inhibitors of E. coli AmpC beta-lactamase without detergent; P00811; AmpC nitrocefin hydrolysis, absorbance 480 nm, 0.0001% Triton; Potency, µM (top dose mostly 57.1 µM), for inactives: at the top dose activity change, negative = inhibition, actives largely listed as inhibitors; 0.52% of 330,000 active; AID 485341;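 also: plate controls were no compound for no effect and no enzyme for full effect; nearly all actives have a fitted effect of over 20% in size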
Target sequence (P00811 whole entry, looked up): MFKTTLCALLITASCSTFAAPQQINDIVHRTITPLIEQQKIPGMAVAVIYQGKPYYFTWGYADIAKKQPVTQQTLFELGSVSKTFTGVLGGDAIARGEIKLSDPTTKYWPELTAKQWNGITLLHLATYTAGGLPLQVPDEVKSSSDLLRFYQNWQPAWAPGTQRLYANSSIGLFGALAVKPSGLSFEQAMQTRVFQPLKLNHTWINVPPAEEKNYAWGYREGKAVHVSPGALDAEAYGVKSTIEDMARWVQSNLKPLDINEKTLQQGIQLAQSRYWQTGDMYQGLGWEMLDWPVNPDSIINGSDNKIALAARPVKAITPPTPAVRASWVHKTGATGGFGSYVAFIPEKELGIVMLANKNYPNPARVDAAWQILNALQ
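20 mM phosphate pH 7.0 + 0.01% (detergent screen) or 0.0001% Triton X-100; 5.3 nM AmpC reagent; cpd preinc 15 min RT; nitrocefin (800 uM stock) to start; A480 q20 s × 4 min; Activity was normalised to no-enzyme and no-compound control wells.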
AMA1-RON2 inh: disrupts binding of P. falciparum AMA1 to RON2. 0.2% of 360,000 active. AID 720542. Potency, µM (highest dose often 58.2 µM), for inactives: at the highest dose activity change, negative = inhibition, usual class: inhibitors. AlphaScreen AMA1-biotinylated RON2 peptide binding;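 also: 0% = vehicle wells and -100% = peptide control; nearly all actives have a fitted effect of over 45% in size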
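AMA1 (3D7) with his tag at 25 nM final met compounds first, then biotinylated RON2 peptide at 25 nM; detection used donor plus acceptor beads, 10 µg/mL apiece, read by AlphaScreen after 30 min at room temperature.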
AmpC detergent: inhibitors of E. coli AmpC beta-lactamase with detergent. P00811. Potency, µM (highest dose often 114 µM), inactives show top-dose activity change, negative = inhibition, most hits filed as inhibitors. AmpC hydrolysis of nitrocefin, absorbance 480 nm, 0.01% Triton. 0.041% of 370,000 active;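 also: 0% = no-compound wells and -100% = no-enzyme wells; nearly all actives have a fitted effect of over 25% in size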
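AmpC (5.3 nM in the dispensed reagent) in 20 mM phosphate pH 7.0 with 0.01% (detergent screen) or 0.0001% Triton X-100 was preincubated with compounds for 15 min at room temperature. Nitrocefin was then added from an 800 uM solution, and hydrolysis was followed at 480 nm.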
SARS PLpro yeast: blocks SARS-CoV papain-like protease in a yeast assay | S. cerevisiae expressing SARS-CoV PLpro, growth rescue | Potency, µM (series often up to 32.9 µM), inactives show at the top dose activity, positive = growth rescue, hits mostly activators | 0.19% of 330,000 active; calls by dose curve; also: 0% is about no effect; nearly all actives have a fitted effect of over 55% in size
NS1 inh: influenza NS1 inhibition. Potency, µM (top dose mostly 46.1 µM), inactives show at the highest dose activity, positive = more growth. 0.4% of 270,000 active. AID 2326; calls by dose curve; also: actives are rising curves; nearly all actives have a fitted effect of over 50% in size
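Read-out: OD600 growth recovery of NS1-expressing budding yeast. Cells grown overnight at 30C in -URA glucose medium, washed, resuspended and diluted 1:100 in 2% galactose assay medium, pH 6.0. Same strain lacking NS1 served as positive control.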
An asterisk follows results filed as active. An excerpt weighted towards active compounds, which were near 0.99% of everything screened. Unless noted, calls follow the shape of the dose curve; as a rule, active = well fitted curve in the direction sought with a large enough effect; inconclusive = small, poorly fitted or top-dose-only effect, or another doubt; inactive = no such curve, though single readings can be large; an effect the other way counts as inactive or inconclusive. Potency is read from the fitted curve at half-maximal effect.

How did Cc1ccc(C(=O)C[n+]2cccc3ccccc32)cc1 do in these assays?
AmpC inh no detg: 0.16µM*; AMA1-RON2 inh: -5%; AmpC detergent: 0%; SARS PLpro yeast: 2%; NS1 inh: 6%

How did Cc1nc(-c2ccccc2)sc1CCNC(=O)C(=O)Nc1ccc2c(c1)OCO2 do in these assays?
AmpC detergent: 3%

What do the screens show for `Cc1oc2ncn(CC(C)C)c(=O)c2c1C(=O)N1CCN(c2cccc(C(F)(F)F)c2)CC1`?
AmpC detergent: 17%

How did CC(C)Cc1cc(C(=O)NCCN2CCOCC2)no1 do in these assays?
AmpC inh no detg: 0.5µM*; AMA1-RON2 inh: 0%; AmpC detergent: inconclusive; SARS PLpro yeast: -1%; NS1 inh: 3%

What do the screens show for `COc1cccc(NC(=O)Cn2cc(C(=O)C3CC3)c3ccccc32)c1`?
AmpC inh no detg: 28µM*; AMA1-RON2 inh: 3%; AmpC detergent: inconclusive; SARS PLpro yeast: 1%

Results for COc1ccc(OC)c(CNc2ccc([N+](=O)[O-])cc2C)c1 ?
AmpC inh no detg: -30%; AMA1-RON2 inh: 13µM*; AmpC detergent: 3%; SARS PLpro yeast: -9%

What do the screens show for `O=C(Nc1ccc(-c2cn3ccccc3n2)cc1)c1cccs1`?
AmpC inh no detg: 28µM*; AMA1-RON2 inh: -21%; AmpC detergent: -7%; SARS PLpro yeast: -3%

What do the screens show for `COc1ccccc1CNC(=O)C1CCN(S(=O)(=O)c2c(C)noc2/C=C/c2cccs2)CC1`?
AmpC detergent: 1%

Results for N/C(COc1ccccc1)=N\NS(=O)(=O)c1ccccc1 ?
AmpC inh no detg: 0.16µM*; AMA1-RON2 inh: 38%; AmpC detergent: 1%; SARS PLpro yeast: -1%; NS1 inh: 8%

Results for CC(=O)O[C@H]1C(=O)[C@@]2(C)C([C@H](OC(=O)c3ccccc3)[C@]3(O)C[C@H](OC(=O)[C@H](O)[C@@H](NC(=O)c4ccccc4)c4ccccc4)C(C)=C1C3(C)C)[C@]1(OC(C)=O)CO[C@@H]1C[C@@H]2O (stereo not given in full) ?
NS1 inh: -6%

Results for O=c1[nH]c(=S)n(CCC2=CCCCC2)c(O)c1C=NCc1cccnc1 ?
AmpC inh no detg: -23%; AmpC detergent: -10%; SARS PLpro yeast: 12%; NS1 inh: 7%

What do the screens show for `CCc1ccc(CCC(=O)Nc2sc(C)c(C)c2C(=O)OC)o1`?
AmpC inh no detg: 0%; AMA1-RON2 inh: 27µM*; AmpC detergent: 1%; SARS PLpro yeast: -17%; NS1 inh: -29%

Results for CC(C)CNC(=O)CSc1nnc2ccccn12 ?
AmpC inh no detg: -13%; AMA1-RON2 inh: -8%; AmpC detergent: 1%; SARS PLpro yeast: 2%

Results for Cc1nc(NS(=O)(=O)c2ccccc2)sc1NC(=O)Nc1ccc(Cl)cc1 ?
AmpC inh no detg: 16µM*; AMA1-RON2 inh: 40%; AmpC detergent: -13%; SARS PLpro yeast: -1%; NS1 inh: 9%

Results for O=C(CSc1nnc(-c2ccccc2F)o1)N1CCc2ccccc21 ?
AmpC detergent: 17%

Results for COc1ccc(NC(=O)c2cnc(N3CCCCC3)c3ccccc23)cc1Cl ?
AmpC detergent: 7%

What do the screens show for `CC(=NNC(=S)N1CCN(C2CCCCCC2)CC1)c1ccccn1`?
AMA1-RON2 inh: 14µM*

Results for COc1cccc2c1C(=O)c1c(O)c3c(c(O)c1C2=O)C[C@](O)(/C(C)=N\O)C[C@@H]3O[C@H]1C[C@H](N)[C@@H](O)[C@H](C)O1 ?
NS1 inh: 3%

How did CCCC(=O)Nc1ccc(Cl)c(NC(=O)c2cccnc2)c1 do in these assays?
AmpC inh no detg: 0.16µM*; AMA1-RON2 inh: 0%; AmpC detergent: -3%; SARS PLpro yeast: 2%; NS1 inh: -7%

What do the screens show for `CCCCN(CCCNC(=O)CN1N=C(c2ccc(C)cc2)CCC1=O)c1ccccc1`?
AmpC detergent: -1%

What do the screens show for `C[C@@]12C[C@H](O)C3[C@H](CCC4=CC(=O)CC[C@]43C)[C@H]1CC[C@@H]2c1csc(N)n1` (stereo not given in full)?
NS1 inh: -11%
